# Sampled rows, rich in hits. Any-hit rate of the full collection: about 19%.
# IL1B secr inh: blocks inflammasome-driven IL-1 beta release | THP-1 LPS/ATP IL-1B secretion, AlphaLISA, 16 h; active compounds read low | activity change, % at 57.5 µM | 4.7% of 360,000 active | AID 743279; in the data active = activity change below about -50%; inconclusive = mostly about -30% to -49%
#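 THP-1 cells pretreated 1 hr with compounds (up to 57.5 uM final), then stimulated with LPS (250 ng/mL final) plus ATP (1.25 mM final); secreted IL-1B measured by AlphaLISA after 16 hr, decreased signal indicating inhibition.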
# DT40 TDP1 no CPT: qHTS for Inhibitors of human tyrosyl-DNA phosphodiesterase 1 (TDP1): qHTS in cells in absence of CPT | DT40 Tdp1-/- hTDP1 cells, no CPT, ATP luminescence, 48 h | Potency, µM (top dose mostly 46.2 µM), for inactives: top-dose activity change, negative = growth inhibition, actives largely listed as inhibitors | 15% of 420,000 active; also: potency is read from the fitted curve at half-maximal effect; nearly all actives have a fitted effect of over 55% in size
#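 Chicken DT40 Tdp1-/- cells stably complemented with human TDP1 were seeded at 400 cells/well with DMSO in place of 20 nM camptothecin. After compound pinning, cells grew at least 48 hr at 37 °C; viability read by CellTiter-Glo luminescence.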
# ELG1 DNA repair: ELG1-dependent DNA repair inhibition | HEK293T ELG1-luciferase reporter, luminescence, 16 h; DNA damage induced by 5-fluorouridine | 2.3% of 330,000 active | Potency, µM (highest dose often 46.1 µM), for inactives: at the top dose activity change, negative = inhibition, actives largely listed as inhibitors; also: potency is read from the fitted curve at half-maximal effect; nearly all actives have a fitted effect of over 55% in size
#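 Overnight (16 hr) co-exposure of 2,000 cells/well to 5-fluorouridine and compound at 37 °C preceded detection. Luciferase was quantified via ONE-Glo luminescence; loss of signal denotes inhibition.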
# HT1080 IDH1KD tx: toxicity to HT-1080 IDH1 knockdown cells (counter line); HT-1080 IDH1 knockdown viability, ATP luminescence, 48 h; Potency, µM (doses to about 46.1 µM), for inactives: top-dose activity, negative = toxicity, hits mostly cytotoxic; 2% of 360,000 active; AID 686971;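 also: potency is read from the fitted curve at half-maximal effect; 0% = DMSO wells and -100% = cell-free medium wells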
#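 In this qHTS, HT-1080 cells depleted of IDH1 are exposed for 48 h at 37 °C to compound titrations. Toxicity is scored from CellTiter-Glo luminescence, with DMSO as full viability and medium alone as none.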
# HT1080-NT tox: kills 2HG-producing HT-1080-NT fibrosarcoma cells. Potency, µM (doses to about 46.1 µM), without a hit: at the highest dose activity, negative = less viability, hits mostly cytotoxic. HT-1080-NT fibrosarcoma viability, CellTiter-Glo ATP luminescence, 48 h. 1.6% of 360,000 active;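 also: NT is the 2HG producing partner of a matched IDH1 knockdown line; potency is read from the fitted curve at half-maximal effect; 0% = DMSO-treated cells and -100% = media-only wells without cells; nearly all actives have a fitted effect of over 55% in size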
#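 A 48-hour cytotoxicity screen used HT-1080-NT cells plated 2 hours before compound delivery. ATP-based CellTiter-Glo luminescence measured viability, normalized to DMSO and no-cell controls.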
# TDP1 cell CPT: DT40-hTDP1 cell growth loss with CPT. 12% of 420,000 active. Potency, µM (highest dose often 46.2 µM), for inactives: top-dose activity change, negative = growth inhibition, usual class: inhibitors. chicken DT40 Tdp1-/-;hTDP1 cells + 20 nM CPT, ATP luminescence, 48 h. AID 686979; also: potency is read from the fitted curve at half-maximal effect; nearly all actives have a fitted effect of over 55% in size
#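 Chicken DT40 Tdp1-/- cells complemented with human TDP1, 400 cells/well, exposed to compounds plus 20 nM camptothecin for at least 48 h at 37 C; viability read as ATP content by CellTiter-Glo luminescence.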
# An asterisk follows results filed as active; i = inactive; ? = inconclusive; / = no result shown; [ ] = remark or other dose. Unless noted, calls follow the shape of the dose curve; as a rule, active = well fitted curve in the direction sought with a large enough effect; inconclusive = small, poorly fitted or top-dose-only effect, or another doubt; inactive = no such curve, though single readings can be large; an effect the other way counts as inactive or inconclusive. Unless noted, % is scaled to controls: 0 for no effect and ±100 for the full control effect.
SMILES,IL1B secr inh,DT40 TDP1 no CPT,ELG1 DNA repair,HT1080 IDH1KD tx,HT1080-NT tox,TDP1 cell CPT
CO/N=C/c1ccc(Oc2ccc(C)cc2)c([N+](=O)[O-])c1,-18.7,20.6µM*,7.2%,-4.1%,0.2%,?
COc1ccc(-n2c(O)c(/C=N/NS(=O)(=O)c3ccc(C)cc3)c3ccccc3c2=O)cc1OC,20.3,16.4µM*,-2.6%,-17.6%,-8.7%,18.4µM*
CS(=O)(=O)CCCCN=C=S,/,18.4µM*,/,/,/,?
COc1ccc(OC)c(NC(=O)c2cc(-c3ccc(C)cc3O)n[nH]2)c1,-19.1,-24.2%,?,-11.7%,-6.5%,-28.2%
CC(=O)c1ccccc1OCCCCN1CCCCC1,4.3,0.5%,0.2%,12.6%,13.6%,-4.3%
O=C(Cn1ncc2c3ccccc3n(Cc3cccc(Cl)c3)c2c1=O)Nc1ccc(F)cc1F,/,20.6µM*,/,/,/,29.1µM*
CCOc1ccc(OCC)c(NC(=O)Cn2ncc3c4ccccc4n(Cc4ccccc4)c3c2=O)c1,/,-22.1%,/,/,/,-8.6%
CCNC(=O)CSc1nnc(-c2cccc(S(=O)(=O)N3CCOCC3)c2)o1,14.0,-17.5%,5.5%,-3.4%,0.4%,-0.1%
CCCCSCCCNC(=O)CCCN1C(=O)c2ccccc2Sc2ncccc21,-23.5,16.4µM*,-19.1%,-4.7%,-4.6%,?
CCOC(=O)Cn1c(=O)oc2cc(S(=O)(=O)N3CCN(c4ccccc4OC)CC3)ccc21,/,-20.0%,/,/,/,-4.5%
COc1ccc(CCN=C(N)NS(=O)(=O)c2ccc(F)cc2)cc1,0.0,?,18.3µM*,-10.2%,-0.9%,?
CC(=O)c1c(C)[nH]c(C(=O)NCc2ccc(Cl)cc2)c1C,61.0,-27.5%,/,-5.2%,-3.7%,-23.9%
Cc1ccn2c(Nc3ccc(F)cc3)c(-c3ccc(C)o3)nc2c1,/,?,/,/,/,16.4µM*
Nc1c(C(=O)c2ccccc2)sc2nsc(SCCN3CCCC3)c12,-104.4*,?,?,23.1µM*,11.6µM*,?
CN(CC1CCCN(CCc2ccc(Cl)cc2)C1)C(=O)C(=O)c1ccco1 (stereo not given),-13.8,-14.4%,-13.6%,-2.7%,-3.1%,-11.3%
Cc1cc(SCC(=O)Nc2ccc(C(F)(F)F)cc2)nc(=O)[nH]1,/,-22.8%,/,/,/,-15.9%
CNc1c([N+](=O)[O-])cnn1-c1cccc(Cl)n1,9.3,0.2%,?,4.6%,6.4%,-0.4%
CCCCN(CCCC)S(=O)(=O)c1ccc(NC(=O)Cc2cccs2)cc1,-16.4,20.6µM*,?,?,?,?
CCCCNC(=O)C1(C)CCN1C(=O)c1cccnc1Oc1ccccc1 (stereo not given),6.6,-4.1%,/,-0.5%,-0.4%,-0.1%
CCCOc1ccc(/C=C2/C(=O)ON=C2C)cc1OCC,-27.4,?,14.8%,-2.6%,4.0%,?
O=c1c(Cc2ccccc2)c(O)ccn1CCc1cnc[nH]1,-5.9,-14.7%,-4.0%,-0.6%,7.9%,-0.8%
COc1ccccc1C(=O)Nc1ccccc1N1CCOCC1,-16.2,?,-4.3%,3.7%,7.8%,?
CC(C)(C)c1ccc(C(=O)C2CCCN(C(=O)c3ccccn3)C2)cc1 (stereo not given),0.0,?,-8.5%,-10.5%,-1.1%,9.2µM*
O=C(/C=C/c1ccccc1O)c1ccco1,-14.4,20.6µM*,13.5%,?,?,18.4µM*
CCCCCCCCN1C(=O)[C@H](CC(=O)N2CCN(C(=O)c3ccco3)CC2)C[C@@]2(C(=O)OC)CC(C)(C)CC=C12,-50.9*,14.6µM*,/,?,?,11.6µM*
SMILES,IL1B secr inh,DT40 TDP1 no CPT,ELG1 DNA repair,HT1080 IDH1KD tx,HT1080-NT tox,TDP1 cell CPT
CCOc1ccc(OCC)c(NC(=O)c2cc(S(=O)(=O)N3CCc4ccccc43)cn2C)c1,/,?,/,/,/,-29.0%
CC(C)N1C/C(=C/c2cccnc2)C(=O)/C(=C/c2cccnc2)C1,-104.1*,1.64µM*,?,5.8µM*,6.51µM*,1.64µM*
CCOC(=O)Cn1nc(-c2ccccc2)nc1-c1ccccc1,19.6,-28.5%,?,0.8%,-5.0%,-3.2%
CCN(CC(=O)Nc1ccc(NC(C)=O)cc1)C(=O)c1cccc(S(=O)(=O)N2c3ccccc3CC2C)c1 (stereo not given),-20.1,-3.1%,10.9%,-10.4%,-21.9%,-4.1%
O=C(Nc1ccccc1F)c1ccc(C(=O)c2ccccc2)cc1,i,-25.4%,?,15.8%,5.3%,?
Cc1ccc(S(=O)(=O)c2cc(C)cc(S(=O)(=O)Nc3ccc(C(=O)O)cc3)c2C)cc1,30.3,0.9%,9.7%,12.9%,10.8%,14.2%
O=[N+]([O-])c1ccc(S(=O)(=O)c2ccccc2)nc1,0.0,0.92µM*,-0.6%,5.8µM*,5.8µM*,0.517µM*
Cc1cccc(NC(=S)N/N=C/c2cccc(O)c2)c1C,7.4,2.59µM*,18.3µM*,?,?,2.59µM*
COc1ccc(NC(=O)C2(C)Cc3c(-c4ccc(N(C)C)cc4)ccnc3O2)cn1 (stereo not given),-5.7,9.2µM*,/,?,?,23.1µM*
Cc1cccc(C)c1-n1nnnc1C(c1cccc2ccccc12)N1CCN(C/C=C/c2ccccc2)CC1 (stereo not given),-10.9,5.8µM*,/,-27.2%,?,4.61µM*
CN(C)c1ccc(CNC(=O)c2sc3ncccc3c2-n2cccc2)cc1,/,20.6µM*,/,/,/,16.4µM*
Cc1ccccc1OCCCN1C(=O)C(=O)c2cccc(C)c21,3.5,1.84µM*,10.0%,?,?,2.59µM*
CCOC(=O)Cn1cnc2c(cnn2-c2ccccc2)c1=O,-4.5,2.7%,?,6.3%,3.1%,6.7%
CCCCn1cnc2c(SCc3ccccc3F)nc(N)nc21,?,-28.4%,/,-5.1%,17.6%,-10.9%

# Assay outcomes from PubChem.
